Holding throughout (test): NCI-60 one-dose screen, 48 h (100 = growth as untreated, 0 = no growth, -100 = all killed)
Holding throughout (details): 10 µM unless noted

Assay [1] deals with RPMI-8226 leukemia.
For assay [2], the system named is OVCAR-8 ovarian.
Assay [3] deals with OVCAR-5 ovarian.
The subject of assay [4] is OVCAR-4 ovarian.
Assay [5] has as its system SK-OV-3 ovarian.
For assay [6], the system named is IGROV1 ovarian.
The test system of assay [7] is OVCAR-3 ovarian.
Assay [8] deals with HS 578T breast.
Assay [9] has as its system NCI/ADR-RES ovarian.

Molecules are shown by their SMILES. The panel holds about 83,000 compounds, 20% with a hit somewhere; the sample as a whole holds those more often.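 Assay: single dose, 48 h. Readout: percent growth (0 = no net growth; negative = cell death). Active: <10.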 Values without a mark were called inactive. Calls of active or inactive are those of the source.

For `O=C1c2ccc3c4c(ccc(c24)C(=O)N1CCCNCc1ccccc1Cl)C(=O)N(CCCNCc1ccccc1Cl)C3=O`, the growth in assay [1] was -28.9% (active); in assay [2], -38.3% (active); in assay [3] it was -39.2% (active); in assay [4], -96.6% (active); in assay [5], 28.3%; in [6], -34.1% (active). Further, the growth in assay [7] is -64.4% (active); in assay [8] it was -22.9% (active); in [9], -12.3% (active).
Consider `COC(=O)c1ccc2c(c1)[n+](=O)c(C(C)=O)c(C(F)(F)F)n2[O-]`, for which the growth in [1] was -48% (active); in [2], 9.07% (active); in assay [3], -12.9% (active); in assay [4], -42% (active); in assay [5], -31.4% (active); in [6], -78.3% (active). Besides, the values for the growth in assay [7], in assay [8] and in assay [9] were -92.8% (active), -19.4% (active) and -40.7% (active), respectively.
Turning to `COc1cc(/C=C\c2cc(/C=C\c3ccc(O)c(OC)c3)n(C(=O)COc3ccccc3)n2)ccc1O`, the growth in assay [1] is -3.54% (active); in assay [2] it was 3.26% (active); in [3] it was 22.1%; in assay [4], 25.6%; in assay [5], -28.6% (active); in [6] it was 8.43% (active). The growth in assay [7] is -4.46% (active); in assay [8], 22.5%; in assay [9] it was 20.4%.
On to `COc1cc(CC(=O)n2ncc3ccc(N)cc32)cc(OC)c1OC`, for which the growth in assay [1] was 100%; in [2] it was 104%; in assay [3], 91.9%; in [4], 88.4%; in assay [5], 95.6%; in [6] it was 90.7%. For the same compound, the growth is 108% in [7], 103% in assay [8] and 90.1% in assay [9].
Turning to `COc1cc(-c2cc(-c3ccc(N(C)C)cc3)nc(N3CCOCC3)c2C#N)cc(OC)c1OC`, the growth in assay [1] was 9.28% (active); in assay [2], 22.4%; in assay [3], 37.9%; in assay [4] it was 64.5%; in assay [5] it was 55.9%; in assay [6] it was 42.2%. The results for the growth in assay [7], in assay [8] and in assay [9] were 87.9%, 77.9% and 4.22% (active), respectively.
For `CCNc1nc2cc(Nc3ccnc4cc(Cl)ccc34)ccc2o1`, the growth is 80.9% in assay [1]; 85.3% in assay [2]; 71.8% in assay [3]; 75.5% in [4]; 84.8% in assay [5]; 70.1% in assay [6]. The growth in assay [7] was 80.9%; in assay [8], 84.5%; in assay [9] it was 52.3%.
With `Oc1ccc(C2c3ccccc3Oc3ccccc32)c2cccnc12`, the growth in assay [1] was 28.8%; in [2] it was 7.16% (active); in assay [3] it was 44.9%; in assay [4] it was 30.6%; in assay [5] it was 31.4%; in [6] it was 20.4%. For the same compound, the growth in assay [7] is 56.5%; in [8], 77.6%; in assay [9], 7.48% (active).
With `Cc1cc(Cl)nc(N(CCNc2ccnc3cc(Cl)ccc23)Cc2ccccn2)n1`, the growth in assay [1] is 26.6%; in assay [2], 39.3%; in [3], 74.3%; in [4], 35%; in assay [5], 82.9%; in [6], 57.5%. Further, the growth was 3.13% (active) in assay [7], 87.3% in [8] and 47.5% in [9].
Take `N#Cc1c(-c2cccc([N+](=O)[O-])c2)nc(SCC(=O)c2ccc(Cl)cc2)[nH]c1=O`: the growth in assay [1] is 102%; in assay [2] it was 99.3%; in [3] it was 102%; in [4] it was 102%; in [5] it was 95.4%; in assay [6] it was 104%. In addition, the growth in assay [7] is 103%; in assay [8], 97.6%; in [9], 97.2%.
For `O=C1Nc2ccccc2/C1=C\c1c(-c2ccc(F)cc2)nc2ccccn12`, the growth was 94.8% in assay [1]; 86.8% in [2]; 77.5% in [3]; 83.9% in [4]; 62.7% in assay [5]; 57.1% in assay [6]. Moreover, the growth in assay [7] is 62.1%; in assay [8], 91.5%; in assay [9], 35.4%.
Consider `CC(=O)N1N=C(c2ccc(-n3ccc(C(F)(F)F)n3)c(F)c2)CC1c1ccc[nH]1` (stereo unspecified), for which the growth was 80.8% in assay [1]; 98.9% in [2]; 105% in assay [3]; 102% in assay [4]; 118% in assay [5]; 112% in assay [6]. In addition, the growth was 107% in [7], 106% in assay [8] and 104% in [9].
On to `COc1cc2c(-c3cc4c(cc3CNCCc3ccc5c(c3)OCO5)OCO4)cccc2c(OC)c1O`, for which the growth was 63.8% in [1]; 79.9% in assay [2]; 90.9% in assay [3]; 88.4% in assay [4]; 99.6% in assay [5]; 61.6% in [6]. The growth was 86.1% in [7], 86.8% in [8] and 74.5% in assay [9].
As to `COC(=O)/C=C1\S/C(=N\NC(=O)c2cc3ccc2/C=C\c2ccc(cc2)/C=C\3)N(c2ccccc2)C1=O`, the growth in assay [1] is -20.9% (active); in [2] it was 40.7%; in [3], 48.2%; in [4] it was 29.4%; in assay [5], 135%; in assay [6] it was 5.97% (active). Also, the growth in assay [7] was -6.25% (active); in assay [8], 77.9%; in assay [9], 31.4%.
With `O=C(Cn1c[n+](CC(=O)c2ccc(-c3ccccc3)cc2)c2ccccc21)Nc1cccc2cccnc12`, the growth in [1] was -30.2% (active); in assay [2], 20%; in assay [3], 62.8%; in assay [4], 10.3%; in assay [5] it was 50.5%; in assay [6], -38.2% (active). For the same compound, the growth is -1.51% (active) in [7], 33.5% in assay [8] and 96.7% in [9].
With `CCN(CC)CCOc1ccc(NC(=O)C(C(C)C)N2C(=O)/C(=C/c3ccc(Br)cc3)SC2=S)cc1` (stereo unspecified), the growth in assay [1] was 19.5%; in [2] it was 25.6%; in assay [3], 66.4%; in assay [4], 70.5%; in assay [5] it was 113%; in [6], 82.2%. The growth is 94% in assay [7], 84.2% in assay [8] and 80% in assay [9].
Regarding `COc1ccc2[nH]c(=O)c(CN3CCN(c4nccc(-c5ccc(Cl)cc5)n4)CC3)cc2c1`, the growth in [1] was 73.6%; in assay [2] it was 66%; in assay [3], 98.5%; in [4], 71.4%; in [5] it was 94.9%; in assay [6], 106%. The growth is 100% in [7], 72.9% in assay [8] and 82.4% in [9].
For `COCc1cnccc1NC1CCCCCC1`, the growth in assay [1] is 104%; in [2] it was 96.3%; in [3], 108%; in assay [4], 98.6%; in assay [5], 111%; in assay [6] it was 110%. Also, the growth in assay [7] was 102%; in [8], 96%; in assay [9], 100%.
As for `Cc1cc2nc3c4cccc(O)c4n(CCN(C)C)c3nc2cc1C`, the growth in assay [1] is -5.71% (active); in [2], 38%; in assay [3] it was 55.3%; in assay [4], 44.4%; in [5] it was 46.3%; in assay [6], 19.1%. Also, the growth in assay [7] was 45.4%; in assay [8], 72.8%; in assay [9], 32.3%.
With `CNCCn1c(=O)c2cc(OC)c(OC)cc2c2ccc3cc4c(cc3c21)OCO4`, the growth in [1] was -27.6% (active); in assay [2] it was 10.2%; in [3] it was 4.57% (active); in assay [4], -10.9% (active); in assay [5], -0.269% (active); in [6], 0.994% (active). For the same compound, the figures for the growth in [7], in assay [8] and in assay [9] were -6.33% (active), 4.39% (active) and 4.99% (active), respectively.

(Values after PubChem BioAssay (NCI).)
